# Screens as filed in PubChem BioAssay.
# FBW7 activator: activators of human E3 ligase FBW7 | AlphaScreen FBW7–phospho-cyclin E peptide binding, activator screen | normalized activity (activation), % at 26.1 µM | hit rate 0.13% among 650,000 | AID 1259310; in the data active = normalized activity above about 1.9%;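 note: purified mutant Fbw7 with reduced substrate affinity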
# TEAD-YAP inh: TEAD-YAP interaction inhibition. HEK-TIYL cells, TEAD-Gal4/YAP UAS-luciferase luminescence. inhibition, % at 9.12 µM. hit rate 1.4% among 640,000; in the data active = inhibition above about 32%;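 note: 0% = median of test compound wells and 100% = reference inhibitor wells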
# GPR151 activ: activators of human GPR151 | Q8TDV0 | PathHunter beta-arrestin GPR151 cells, luminescence | activation, % at 11.2 µM | hit rate 1% among 650,000 | AID 1508602; in the data active = activation above about 4.9%;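 note: 0% = median of compound wells and 100% = cells with positive control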
# MITF primary: human MITF inhibition, primary screen | O75030 | AlphaScreen MITF homodimerization, bead proximity signal | inhibition, % at 2.6 µM | hit rate 0.91% among 650,000; in the data active = inhibition above about 50%;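 note: 0% = vehicle wells with protein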
# Starred values were filed as active, the others as inactive. Hits are enriched below; roughly 3.5% of the tested compounds scored in any of these assays.
SMILES,FBW7 activator,TEAD-YAP inh,GPR151 activ,MITF primary
CCCCN(C)CC(=O)Nc1cc(N(C)C)nc2ccccc12,0,4,1,24
O=C1CCCN1CCCNc1nc(Nc2ccc(N3CCOCC3)cc2)nc2c1ncn2-c1ccsc1,0,59*,-1,-1
N#CCCN(C(=O)COC(=O)c1ccc(Cl)cc1N)c1ccccc1,0,-1,1,-4
C=CC(=O)Nc1ccc(Br)c(C)c1,0,62*,-1,4
O=C(Nc1ccccc1OC(F)F)c1ccc(F)cc1,0,-18,1,7
Cc1cc([N+](=O)[O-])ccc1NC(=O)CCCCCN1C(=O)c2ccccc2C1=O,0,4,0,5
O=Cc1cc(Br)ccc1OCC(=O)NC(=O)NCc1ccccc1,0,2,0,8
CCOc1ccccc1C(=O)Oc1coc(CSc2nc(C)cs2)cc1=O,0,2,1,-15
CCCCCOC(=O)C1=C(C)NC(=O)NC1c1cccc(OCC)c1 (stereo not drawn),0,-4,2,17
O=C(Nc1nnc(-c2ccc(F)cc2)o1)c1cc(Cl)ccc1Cl,0,1,0,-12
CC(C)N(CCNc1nc(NC2CCC(O)CC2)nc2c1ncn2Cc1ccc(C(F)(F)F)cc1)C(C)C (stereo not drawn),0,6,-1,-10
CCNC(=O)/C(C#N)=C/c1c(Oc2cccc(C)c2C)nc2ccccn2c1=O,0,42*,-4,-10
Cc1ccc2c(c1)cc(CN(Cc1ccco1)C(=O)N(C)C)c1nnnn12,0,4,0,4
CCCCOc1ccc(C(=O)Nc2nncs2)cc1,0,-58,-2,-2
COc1ccccc1-c1nc(Cn2cnc3cc(C)c(C)cc32)no1,1,33*,3,-3
Cc1ccc2c(Cl)c(C(=O)NCCN3CCOCC3)sc2c1,0,-14,1,-13
CCOc1ccc(CC(=O)NCCn2ccnc2C)cc1,0,5,3,1
COc1ccc(-c2nnc(SCC(=O)OCC(=O)Nc3ccccc3C#N)o2)cc1,0,67*,1,-3
CN(c1ccc(Br)cc1)S(=O)(=O)c1cc2c(cc1Cl)NC(=O)CO2,0,1,2,8
CCc1nnc(NC(=O)[C@@H](NS(=O)(=O)c2cccc(Cl)c2)C(C)C)s1,0,3,-1,5
Nc1ccc(C(=O)Nc2cccc(O)c2)cc1,0,59*,-5,20
CCc1ccc(NC(=O)CSc2nc3ccccc3c(=O)n2Cc2ccc3c(c2)OCO3)cc1,0,-5,1,-3
c1ccc(-n2cnc3c(Nc4ccc(N5CCOCC5)cc4)nc(Nc4cccnc4)nc32)cc1,0,41*,-1,11
Cc1sc2nc(-c3cccnc3)nc(NCCSCc3ccco3)c2c1C,0,68*,0,3
O=[N+]([O-])c1cccnc1NCc1ccc(Cl)c(Cl)c1,0,7,1,-4
SMILES,FBW7 activator,TEAD-YAP inh,GPR151 activ,MITF primary
C/C(=N\N)c1ccc(OC(C)C(=O)NN)cc1 (stereo not drawn),0,3,1,11
O=C(O)c1ccc(NC(=O)c2ccc(Cl)cc2Cl)cc1,0,45*,2,-19
COc1cccc(CNC(=O)C2CCN(C(=O)N3CCOc4ccc(Cl)cc43)CC2)c1,0,13,-1,-10
CCOC(=O)C1CCN(C/C=C/c2ccccc2OC)CC1,0,3,0,33
CC(C)N(C(=O)Cn1nnc2ccccc21)C(C(=O)NCc1ccco1)c1ccncc1 (stereo not drawn),0,6,0,-6
CCOC(=O)c1cnc2c(OC)cccc2c1Nc1cc(OC)c(OC)c(OC)c1,0,56*,0,2
CC(=O)Oc1ccc(C(=O)O/N=C(\N)c2ccncc2)cc1,1,32*,-8,16
Cc1ccc2nc(-c3sc4nc(C)ccc4c3N)[nH]c2c1,0,72*,0,-3
c1cncc(Nc2nc(NCc3nc4ccccc4[nH]3)c3ncn(C4CCCCC4)c3n2)c1,0,70*,-1,2
CCc1ccc2c(c1)/C(=c1/sc3n(c1=O)CN(c1cccc(C(=O)O)c1)CN=3)C(=O)N2,3.9*,-1,-1,3
Cc1c(C(=O)NCc2cccnc2)sc2ncnc(N3CCN(c4ccccn4)CC3)c12,0,35*,0,5
Cc1cc(S(=O)(=O)N2CCCc3ccccc32)ccc1-n1cnnn1,2.1*,3,0,17
COc1cc2c(C(=O)N(C)c3ccccc3C)cn(CC(C)C)c(=O)c2cc1OC,2.2*,-17,1,-9
